What all share (assay): PBM; 200 nM protein, PBS
Holding throughout (conditions): dsDNA, one strand shown

In test [1] the target is T1, PAX4 (Homo sapiens, UniProt O43316 9-242, R200K).
T1 sequence: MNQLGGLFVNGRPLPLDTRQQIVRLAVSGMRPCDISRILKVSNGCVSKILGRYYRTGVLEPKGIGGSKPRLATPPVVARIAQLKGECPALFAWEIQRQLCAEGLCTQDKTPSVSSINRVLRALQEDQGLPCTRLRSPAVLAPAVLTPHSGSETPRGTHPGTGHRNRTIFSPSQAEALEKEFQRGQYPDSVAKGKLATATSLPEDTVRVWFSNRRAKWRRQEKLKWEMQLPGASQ

Test [2] has as its target T2, PAX4 (Homo sapiens, UniProt O43316 9-242).
T2 sequence: T1 sequence with K192R

For test [3], the target named is T3, PAX4 (Homo sapiens, UniProt O43316 9-242, R200Q).
T3 sequence: T1 sequence with K192Q

In test [4] the target is T4, PAX4 (Homo sapiens, UniProt O43316 9-242, F177V).
T4 sequence: T1 sequence with F169V, K192R

The target in test [5] is T5, PAX4 (Homo sapiens, UniProt O43316 9-242, F177Y).
T5 sequence: T1 sequence with F169Y, K192R

The target in test [6] is T6, PAX4 (Homo sapiens, UniProt O43316 9-242, R227W).
T6 sequence: T1 sequence with K192R, R219W

Test [7] concerns the target VAX1 (Homo sapiens, UniProt Q5SQQ9 86-172).
The target in test [8] is VAX1 (Homo sapiens, UniProt Q5SQQ9 86-172, T142I).
Chain of VAX1 (Homo sapiens, UniProt Q5SQQ9 86-172, T142I) (Q5SQQ9 86-172 T142I): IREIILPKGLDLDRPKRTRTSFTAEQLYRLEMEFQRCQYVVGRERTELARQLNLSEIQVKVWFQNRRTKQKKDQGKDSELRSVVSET
In test [9] the target is VAX1 (Homo sapiens, UniProt Q5SQQ9 86-172, K157R).
Chain of VAX1 (Homo sapiens, UniProt Q5SQQ9 86-172, K157R) (Q5SQQ9 86-172 K157R): as the sequence (Q5SQQ9 86-172 T142I) above, with I57T, K72R counted along it

Positions count from the first letter of the chain named.

Chain of VAX1 (Homo sapiens, UniProt Q5SQQ9 86-172) (Q5SQQ9 86-172): as the sequence (Q5SQQ9 86-172 T142I) above, with I57T counted along it

CTTCGTTC: the binding signal in [1] was 9.33 upbm affinity estimate (log intensity, higher = more binding, comparable within an allelic series); in [2], 9.37 upbm affinity estimate (log intensity, higher = more binding, comparable within an allelic series); in test [3], 9.51 upbm affinity estimate (log intensity, higher = more binding, comparable within an allelic series); in test [4], 9.56 upbm affinity estimate (log intensity, higher = more binding, comparable within an allelic series); in test [5] it was 9.5 upbm affinity estimate (log intensity, higher = more binding, comparable within an allelic series); in test [6], 9.58 upbm affinity estimate (log intensity, higher = more binding, comparable within an allelic series).

As to CTAATCAG, the binding signal in test [1] was 11.2 upbm affinity estimate (log intensity, higher = more binding, comparable within an allelic series); in [2], 11.6 upbm affinity estimate (log intensity, higher = more binding, comparable within an allelic series); in test [3], 11.3 upbm affinity estimate (log intensity, higher = more binding, comparable within an allelic series); in test [4], 10.1 upbm affinity estimate (log intensity, higher = more binding, comparable within an allelic series); in test [5], 10.5 upbm affinity estimate (log intensity, higher = more binding, comparable within an allelic series); in test [6] it was 10.3 upbm affinity estimate (log intensity, higher = more binding, comparable within an allelic series).

For the sequence AGCGCCGC, the binding signal in test [1] is 9.3 upbm affinity estimate (log intensity, higher = more binding, comparable within an allelic series); in test [2] it was 9.34 upbm affinity estimate (log intensity, higher = more binding, comparable within an allelic series); in [3], 9.35 upbm affinity estimate (log intensity, higher = more binding, comparable within an allelic series); in test [4], 9.22 upbm affinity estimate (log intensity, higher = more binding, comparable within an allelic series); in [5] it was 9.31 upbm affinity estimate (log intensity, higher = more binding, comparable within an allelic series); in test [6], 9.31 upbm affinity estimate (log intensity, higher = more binding, comparable within an allelic series).

For the sequence GCGAGGCC, the binding signal in test [1] was 9.39 upbm affinity estimate (log intensity, higher = more binding, comparable within an allelic series); in test [2], 9.4 upbm affinity estimate (log intensity, higher = more binding, comparable within an allelic series); in test [3] it was 9.36 upbm affinity estimate (log intensity, higher = more binding, comparable within an allelic series); in test [4], 9.18 upbm affinity estimate (log intensity, higher = more binding, comparable within an allelic series); in test [5] it was 9.2 upbm affinity estimate (log intensity, higher = more binding, comparable within an allelic series); in test [6] it was 9.27 upbm affinity estimate (log intensity, higher = more binding, comparable within an allelic series).

In the case of CGAATTAA, the binding signal in test [1] was 12 upbm affinity estimate (log intensity, higher = more binding, comparable within an allelic series); in test [2] it was 12.6 upbm affinity estimate (log intensity, higher = more binding, comparable within an allelic series); in test [3] it was 11.9 upbm affinity estimate (log intensity, higher = more binding, comparable within an allelic series); in test [4], 10.6 upbm affinity estimate (log intensity, higher = more binding, comparable within an allelic series); in test [5] it was 11.2 upbm affinity estimate (log intensity, higher = more binding, comparable within an allelic series); in [6], 11.1 upbm affinity estimate (log intensity, higher = more binding, comparable within an allelic series).

CAGGCAGG: the binding signal was 9.45 upbm affinity estimate (log intensity, higher = more binding, comparable within an allelic series) in test [1]; 8.98 upbm affinity estimate (log intensity, higher = more binding, comparable within an allelic series) in [2]; 9.63 upbm affinity estimate (log intensity, higher = more binding, comparable within an allelic series) in [3]; 9.47 upbm affinity estimate (log intensity, higher = more binding, comparable within an allelic series) in test [4]; 9.56 upbm affinity estimate (log intensity, higher = more binding, comparable within an allelic series) in [5]; 7.2 upbm affinity estimate (log intensity, higher = more binding, comparable within an allelic series) in test [7]. Moreover, the binding signal in test [8] was 7.22 upbm affinity estimate (log intensity, higher = more binding, comparable within an allelic series); in test [6], 9.49 upbm affinity estimate (log intensity, higher = more binding, comparable within an allelic series); in [9] it was 7 upbm affinity estimate (log intensity, higher = more binding, comparable within an allelic series).

For ATTAGGGA, the binding signal is 11.1 upbm affinity estimate (log intensity, higher = more binding, comparable within an allelic series) in [1]; 11.5 upbm affinity estimate (log intensity, higher = more binding, comparable within an allelic series) in test [2]; 11.2 upbm affinity estimate (log intensity, higher = more binding, comparable within an allelic series) in test [3]; 10.1 upbm affinity estimate (log intensity, higher = more binding, comparable within an allelic series) in test [4]; 10.3 upbm affinity estimate (log intensity, higher = more binding, comparable within an allelic series) in [5]; 10.4 upbm affinity estimate (log intensity, higher = more binding, comparable within an allelic series) in test [6].

Regarding CTAATTCA, the binding signal is 11.7 upbm affinity estimate (log intensity, higher = more binding, comparable within an allelic series) in test [1]; 12.2 upbm affinity estimate (log intensity, higher = more binding, comparable within an allelic series) in [2]; 11.6 upbm affinity estimate (log intensity, higher = more binding, comparable within an allelic series) in test [3]; 10.5 upbm affinity estimate (log intensity, higher = more binding, comparable within an allelic series) in [4]; 11 upbm affinity estimate (log intensity, higher = more binding, comparable within an allelic series) in [5]; 11 upbm affinity estimate (log intensity, higher = more binding, comparable within an allelic series) in test [6].

On to CGCCTGCA, for which the binding signal is 9.25 upbm affinity estimate (log intensity, higher = more binding, comparable within an allelic series) in test [1]; 9.25 upbm affinity estimate (log intensity, higher = more binding, comparable within an allelic series) in test [2]; 9.33 upbm affinity estimate (log intensity, higher = more binding, comparable within an allelic series) in [3]; 9.34 upbm affinity estimate (log intensity, higher = more binding, comparable within an allelic series) in test [4]; 9.3 upbm affinity estimate (log intensity, higher = more binding, comparable within an allelic series) in [5]; 9.34 upbm affinity estimate (log intensity, higher = more binding, comparable within an allelic series) in test [6].

Take AAATTAGG: the binding signal in test [1] was 11.4 upbm affinity estimate (log intensity, higher = more binding, comparable within an allelic series); in test [2], 11.9 upbm affinity estimate (log intensity, higher = more binding, comparable within an allelic series); in test [3] it was 11.5 upbm affinity estimate (log intensity, higher = more binding, comparable within an allelic series); in test [4], 10.2 upbm affinity estimate (log intensity, higher = more binding, comparable within an allelic series); in test [5] it was 10.5 upbm affinity estimate (log intensity, higher = more binding, comparable within an allelic series); in test [6], 10.6 upbm affinity estimate (log intensity, higher = more binding, comparable within an allelic series).

As to GCCGCGCC, the binding signal in test [1] is 9.1 upbm affinity estimate (log intensity, higher = more binding, comparable within an allelic series); in test [2] it was 9.1 upbm affinity estimate (log intensity, higher = more binding, comparable within an allelic series); in [3], 9.18 upbm affinity estimate (log intensity, higher = more binding, comparable within an allelic series); in test [4], 9.12 upbm affinity estimate (log intensity, higher = more binding, comparable within an allelic series); in test [5], 9.11 upbm affinity estimate (log intensity, higher = more binding, comparable within an allelic series); in test [6], 9.16 upbm affinity estimate (log intensity, higher = more binding, comparable within an allelic series).
